A selection: hits, their analogues and other compounds. The true share with any hit is near 7.3%.
Vaccinia mCherry – qHTS for Stage-Specific Inhibitors of Vaccinia Orthopoxvirus: mCherry Reporter Primary qHTS | Vaccinia virus mCherry reporter infection, fluorescence | AID 720579, 2013 | Potency, µM (highest dose often 36.5 µM), without a hit: at the top dose activity change, negative = inhibition, usual class: inhibitors | 310,000 tested, 0.63% active; calls by dose curve; tested in A549 cells; further: potency means the concentration at half of the fitted maximal effect; nearly all actives have a fitted effect of over 35% in size
HCMV inh – qHTS Assay for inhibitors of the human cytomegalovirus (HCMV); HFF cells, HCMV-luciferase reporter, 72 h; active compounds read low; AID 1259415, 2018; activity change, negative = inhibition, % at 57.5 µM; 410,000 tested, 4.5% active; in the data active means activity change below about -60%; inconclusive means no clear call, values can overlap the other calls; inactive means above about -39%
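Two-dose cell screen: HFF monolayers treated with compounds and infected with luciferase-expressing HCMV at 1 PFU/cell, 72 h at 37C, then lysed for luciferase measurement.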
VACV Venus inh – qHTS for Stage-Specific Inhibitors of Vaccinia Orthopoxvirus: Venus Reporter Primary qHTS; AID 720580, 2013; 330,000 tested, 0.46% active; Potency, µM (doses to about 36.5 µM), for inactives: at the highest dose activity change, negative = inhibition, actives largely listed as inhibitors; Vaccinia virus Venus reporter expression, fluorescence; calls by dose curve; tested in A549 cells; further: potency means the concentration at half of the fitted maximal effect; nearly all actives have a fitted effect of over 30% in size
FMDV inh – High Throughput Screening for Foot and Mouth Disease Virus Antivirals; Potency, µM (highest dose often 57.9 µM), without a hit: at the top dose activity change, negative = inhibition, hits mostly inhibitors; FMDV antiviral cell-based qHTS; 410,000 tested, 1.2% active; calls by dose curve; tested in HEK293T cells; further: read-out not given here; potency means the concentration at half of the fitted maximal effect; nearly all actives have a fitted effect of over 45% in size
HCV inh – qHTS Assay for Inhibitors of Hepatitis C Virus (HCV) | Huh7.5.1 HCVcc-Cre infection, luciferase reporter, 44 h | Potency, µM (titrated, usually from 41.8 µM), for inactives: top-dose activity change, negative = inhibition, actives largely listed as inhibitors | 340,000 tested, 3.4% active; active means well fitted inhibition curve with a large enough effect; inconclusive means small, poorly fitted or top-dose-only effect, or another doubt; inactive means no such curve, though single readings can be large or run the other way; further: potency means the concentration at half of the fitted maximal effect
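Cells seeded at 1,000/well and cultured 4 h, then compounds added followed by HCVcc-Cre virus (~0.5 moi). After 44 h further culture, luciferase substrate was added, plates held 15 min at room temperature, and luminescence read for 15 sec.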
* = called active by the depositor; i = inactive; ? = inconclusive; / = no result shown; [ ] = dose if it differs, or a comment. On the % scale 0 is the no-effect control and ±100 the full control effect.

SMILES	Vaccinia mCherry	HCMV inh	VACV Venus inh	FMDV inh	HCV inh
Cc1ccc(CS(=O)(=O)CCC(=O)NCCc2ccccc2)cc1	-12%	28	-21%	12%	5.6µM*
CCOc1ccccc1Nc1nc(-c2cccnc2)cs1	-14%	17	-27%	-15%	10µM*
COc1cccc(/C=N/Nc2nc3ccccc3[nH]2)c1O	/	-99*	/	19%	?
O=C(Nc1ccc2c(c1)CCCN2C(=O)c1cccs1)c1ccccc1C(F)(F)F	-8%	-71*	-2%	-28%	/
COc1ccccc1/C=C/c1nc2ccccc2c(=O)o1	/	22	/	51%	17%
COc1cc(Cl)c(C)cc1NC(=O)CC(c1ccc(F)cc1)N1Cc2ccccc2C1=O (stereo unspecified)	-24%	10	-26%	-14%	/
COc1ccc2ccccc2c1CN1CCCC(n2cc(C(=O)N3CCCC3)nn2)C1 (stereo unspecified)	-4%	/	-1%	12%	/
O=C(Nc1ccccc1)c1ccc(Br)o1	i	-62*	-3%	63%	-12%
O=C(NCc1ccc2c(c1)OCO2)c1ccc2c(c1)N(Cc1cccc(Cl)c1)C(=O)c1ccccc1S2=O (stereo unspecified)	7%	-21	-4%	-10%	/
O=C(Nc1ccc2c(c1)N(C1CCCC1)C(=O)c1ccccc1S2)c1cccc(F)c1	i	?	1%	?	/
COc1ccc(C(C(=O)NCC2CCCO2)N(Cc2cccs2)C(=O)c2snc(C(N)=O)c2N)cc1OC (stereo unspecified)	-12%	-30	-18%	-5%	-3%
CC1=CC(C)(C)Nc2ccc(OC(=O)CN3C(=O)c4ccccc4C3=O)cc21	-12%	-100*	65%	?	25µM*
COc1cccc2sc(Nc3nnc(-c4ccccc4Cl)o3)nc12	?	-60*	-29%	11%	?
O=c1c(S(=O)(=O)c2ccccc2)cn(Cc2ccccc2)c2cc(N3CCOCC3)c(F)cc12	-6%	-27	-16%	-8%	/
Cc1ccc(Cl)cc1NC(=O)OCCN(C)C(=O)Nc1cc(Cl)ccc1C	/	-32	/	/	/
C=CCOc1ccc(CN(C)CC(O)COc2cccc3ccccc23)cc1 (stereo unspecified)	-22%	54	-20%	-26%	32µM*
CN1CC(c2ccccn2)C2(SC(=S)N(Cc3ccccc3)C2=O)C12C(=O)Nc1ccccc12 (stereo unspecified)	?	-15	-29%	-14%	/
COC(=O)c1cc(CNC(=O)c2cccc3ccccc23)cc(NC(=O)c2ccccc2OC)c1	-13%	/	4%	8%	/
COc1ccc(C)cc1Cn1nnc2ccccc21	-7%	4	-14%	4%	1%
COC1C(O)C(C)OC(OC2C(Oc3cccc4c(O)c5c(=O)oc6ccc(C)c7c(=O)oc(c34)c5c67)OC(C)C(O)C2O)C1O (stereo unspecified)	-14%	-97*	-9%	?	?
CC(=O)c1nnn(-c2nc(C#N)nc(N3CCOCC3)n2)c1C	16%	/	-8%	/	/
CCOc1ccc(-c2nnc(-c3ccccc3)n2-c2ccccc2)cc1	/	-12	/	9%	-26%
CC(=O)OC1CCC2C3CCC4=CC(=O)CCC4(C)C3CCC2(C)[C@]1(C)O (stereo partly specified)	/	3	/	?	/
CC1=NOC(=O)/C1=C/c1ccc(O)c(Br)c1	i	22	-4%	25µM*	24%
COc1cccc(-c2cccc3c2NC(=O)C3(C)Cc2cccc(F)c2)c1 (stereo unspecified)	7%	8	4%	35µM*	/
SMILES	Vaccinia mCherry	HCMV inh	VACV Venus inh	FMDV inh	HCV inh
FC(F)(F)c1ccc(NCCc2ccccc2)nc1	i	-34	-15%	1%	9%
COc1ccc(NC(=O)Cn2nnc(-c3ccccc3NS(=O)(=O)c3ccc(OC)cc3)n2)cc1	-4%	-12	-26%	-20%	11µM*
CC(C)(C)c1cc(N2CCOCC2)n2ncc(-c3ccccc3)c2n1	/	6	/	-10%	?
COc1ccc(OC)c(CCNC(=O)CN2C(=O)COc3ccc(S(=O)(=O)N4CCOCC4)cc32)c1	-17%	-72*	-25%	-4%	-5%
C=NCc1cc2c(OC[C@@H](O)CNC(C)(C)C)cccc2[nH]1	-15%	/	-4%	-12%	/
COc1cccc(/C=N/Nc2nc3ccccc3n3cnnc23)c1O	4.5µM*	-103*	?	5%	?
CS(=O)(=O)Nc1ccc(C2=NN(S(=O)(=O)c3ccc(F)cc3)C(c3ccco3)C2)cc1 (stereo unspecified)	/	-3	/	?	-23%
Clc1ccc(COc2cccc(CNCc3ccncc3)c2)cc1	-20%	-75*	-22%	?	?
c1csc(CCNc2ncnc3sc4c(c23)CCC4)c1	-25%	-89*	?	13µM*	7.9µM*
Cc1cc(C)cc(N2CCn3c2nc2c3c(=O)n(Cc3c(F)cccc3Cl)c(=O)n2C)c1	-2%	-32	-17%	-3%	/
O=C(OCc1c(F)cccc1Cl)c1cc([N+](=O)[O-])ccc1N1CCOCC1	?	-23	-9%	-29%	11µM*
COc1ccc(C(=O)N2CCN(c3nc4c(OC)cccc4s3)CC2)cc1OC	-6%	-84*	?	?	/
O=C(O)CSc1nnc(-c2cccc(S(=O)(=O)N3CCCCC3)c2)o1	9%	7	-3%	-9%	6%
CCN(CC)CCNC1=NCCn2c1cc1cc(OC)ccc12	/	70	/	-6%	6.3µM*
Cc1ccc(C(=O)C[n+]2cc(Br)cc(Br)c2)cc1	-10%	27	-10%	4%	-10%
COc1ccc(/C=N/NC(=O)c2cnccn2)cc1O	i	12	-11%	17%	13%
S=c1[nH]nc2ccccn12	i	-25	-5%	-11%	42%
CC(/C=C/c1ccccc1)=N\NC(N)=S	4µM*	-5	?	-8%	16µM*
CC[C@@]1(C(=O)OC)N[C@H](CN(C)C(=O)Nc2ccccc2)[C@@H]2C(=O)N(C)C(=O)[C@@H]21	-4%	-2	-18%	4.5µM*	14%
O/N=C(/CBr)c1ccc2ccccc2c1	i	/	-13%	/	/
O=S(=O)(Nc1ccc(Cl)cc1)c1cccc2cccnc12	i	-18	-19%	55%	3%
CSc1ccccc1NC(=O)CN(C)Cc1cccc(Cl)c1	0%	-38	8%	?	-8%
Cc1ccc(Oc2ccccc2NC(=O)CN2C(=O)NC3(CCCC3)C2=O)cc1	/	-106*	/	0%	11%
